The source made the active and inactive calls.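 Rule for the calls: active = glucocerebrosidase enzyme activity raised in patient cells of every tested mutation; inactive = no rise in glucocerebrosidase activity for any mutation.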

Chain of Lysosomal acid glucosylceramidase (Homo sapiens) (P04062 40-536 N409S): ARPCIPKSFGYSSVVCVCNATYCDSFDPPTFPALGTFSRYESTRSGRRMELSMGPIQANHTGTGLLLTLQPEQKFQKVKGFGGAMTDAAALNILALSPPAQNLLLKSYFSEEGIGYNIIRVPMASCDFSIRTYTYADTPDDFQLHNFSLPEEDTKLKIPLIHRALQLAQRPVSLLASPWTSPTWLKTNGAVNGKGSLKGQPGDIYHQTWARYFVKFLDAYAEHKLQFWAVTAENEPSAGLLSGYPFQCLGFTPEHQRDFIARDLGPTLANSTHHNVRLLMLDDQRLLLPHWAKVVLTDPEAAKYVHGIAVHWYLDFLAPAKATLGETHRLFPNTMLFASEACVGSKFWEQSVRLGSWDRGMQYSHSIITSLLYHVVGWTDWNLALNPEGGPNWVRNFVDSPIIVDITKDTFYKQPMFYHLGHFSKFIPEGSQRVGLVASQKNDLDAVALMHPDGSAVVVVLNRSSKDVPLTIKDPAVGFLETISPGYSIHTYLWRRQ

The assay addresses Lysosomal acid glucosylceramidase (Homo sapiens) (UniProt P04062). The assay is described as follows: Extended Characterization of Activators of N370S glucocerebrosidase as a Potential Chaperone Treatment of Gaucher Disease: Quantification of GCase activity. Particulars: Gaucher patient macrophages, GCase 4MU fluorescence. From the text:
Glucocerebrosidase (GCase) catalyzes the hydrolysis of beta-glucocerebroside to glucose and ceramide in lysosomes. Mutations in the glucocerebrosidase gene result in Gaucher disease, an autosomal recessive lysosomal storage disorder. Many of the mutations encountered in patients with Gaucher disease are missense alterations that may cause misfolding, decreased stability and/or mistrafficking of this lysosomal protein. […] These inhibitors include iminosugar analogs and other inhibitors that were discovered as part of previous work. However, the enhancement of enzyme activity by the chaperone action of an enzyme inhibitor must be balanced against the direct inhibition of the enzyme. […] In this extended characterization of our probe, we have further characterized the activity of ML198 in patient-derived cellular models of Gaucher disease. In Gaucher-derived macrophages from 17 patients, with 4 separate mutation, we quantified GCase activity using a fluorescence read-out. NIH Chemical Genomics Center [NCGC] NIH Molecular Libraries Probe Production Centers Network [MLPCN] […]
Treated cells were cultured in black 96-well plates. After adding 100 µl assay buffer (200 mM sodium acetate (pH4), 5 mM 4MU-betaGlu and protease inhibitor cocktail (Sigma), cells were incubated for 1 hr at 37 degrees C. The reaction was halted using a stop solution (1 M NaOH and 1 M Glycine) and fluorescence measured.
Regarding `C#Cc1ccc(NC(=O)c2cnn3c(C)cc(C)nc23)cc1`, the outcome is “active; increased”.

These data come from PubChem BioAssay AID652095 (National Center for Advancing Translational Sciences (NCATS), 2013).
